From PubChem
hgDAF-12 ag = activates the H. glycines DAF-12 receptor ligand-binding domain | HEK293 GAL4-hgDAF12 UAS-luciferase reporter, agonist luminescence; normalized to butyrate control | activation, % at 6.8 µM | hit rate 1.8% among 370,000 | AID 687014;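 active means activation above a cutoff set at the mean of all screened compounds plus 3 SD, cut at about 10% in these data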;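 further: 0% = DMSO wells and 100% = sodium butyrate wells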
esBAF inh = inhibitors of esBAF chromatin remodeling in mouse ES cells; AID 602393; hit rate 2% among 350,000; Bmi1-luciferase knock-in reporter, 24 h; 100% = twice the neutral-well signal; reporter increase, % at 12.5 µM; in the data active means activation above about 40%; inconclusive means no clear call, values can overlap the other calls;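 further: 0% = median of the plate's neutral control wells and 100% = double that signal; a rise in the Bmi1 reporter signal indicates esBAF inhibition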
ssDAF-12 act = activates DAF-12 receptor from parasite S. stercoralis; HEK293 ssDAF-12/GRIP1 lit1-tk-luc reporter, luminescence; % of 3 µM dafachronic acid response; activation, % at 6.8 µM; hit rate 1% among 370,000;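 active means activation above the mean over all tested compounds plus 3 SD, cut at about 0.9% in these data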;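 further: 0% = DMSO-only wells and 100% = 3 µM delta7-dafachronic acid wells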
hcDAF-12 act = activates DAF-12 receptor from parasite H. contortus. hit rate 1.4% among 370,000. AID 652067. activation, % at 6.8 µM. HEK293 hcDAF-12 lit1-tk-luc reporter, luminescence; 0% DMSO, 100% Δ7-dafachronic acid;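 active means activation above the mean of all tested compounds plus 3 SD, cut at about 5.5% in these data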;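 further: 100% = response to 3 µM Δ7-dafachronic acid high control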
DAX1 StAR inh = inhibitors of DAX1 repression of SF-1 activated StAR promoter. HEK293T StAR-luciferase reporter, SF-1/DAX-1 repression relief. inhibition, % at 6.8 µM. hit rate 1.1% among 370,000;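 active means inhibition above the mean over all tested compounds plus 3 SD, cut at about 3.6% in these data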;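 further: 0% = DAX-1 cells with DMSO and 100% = cells lacking DAX-1 with DMSO; higher inhibition means more luminescence from relief of DAX-1 repression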
Wnt act = activators of Wnt/beta-catenin signaling | Wnt/beta-catenin reporter cell assay, activator, plate reader | activation, % at 9.35 µM | hit rate 1.2% among 300,000 | AID 743398; in the data active means activation above about 30%, passing the limit was not always enough; inconclusive means no clear call, values can overlap the other calls;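 further: 0% = neutral control wells and 100% = positive control wells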
* = called active by the depositor; u = inconclusive; x = not tested or not shown. Hits are enriched below; roughly 4.2% of the tested compounds scored in any of these assays.

SMILES	hgDAF-12 ag	esBAF inh	ssDAF-12 act	hcDAF-12 act	DAX1 StAR inh	Wnt act
Cc1noc(C)c1C(=O)Nc1ccc(N(C)C)cc1	-1.0	7.8	-0.8	-2.1	-0.5	0.4
CCCC(=O)Nc1ccc2c(c1)C(=O)N(C)C[C@@H](OC)[C@@H](C)CN(Cc1ccncc1)[C@@H](C)CO2	x	-4.2	x	x	x	x
Cc1cccc(C)c1N1C(=O)CC(N(O)c2ccccc2)C1=O (stereo not given)	0.3	-4.0	-1.6	-0.6	-0.6	-5.6
COc1ccc(NC(=O)c2ccco2)cn1	1.5	-7.9	-0.6	-0.8	0.4	1.0
Cc1c(C(=O)NCc2cccnc2)sc2nc(-c3ccc(F)cc3)cn12	0.3	66.4*	-1.6	-1.5	0.2	-0.1
C[C@@H]1CCCCO[C@H](CN(C)C(=O)CCCN(C)C)[C@@H](C)CN([C@H](C)CO)C(=O)c2cc(NC(=O)Nc3ccc(C(F)(F)F)cc3)ccc2O1	x	-3.9	x	x	x	x
C[C@H](NC(=O)C[C@@H]1C[C@H]2c3cc(NS(=O)(=O)c4ccc(F)cc4)ccc3O[C@H]2[C@@H](CO)O1)c1ccccc1	x	9.4	x	x	x	x
Cc1cc(C(=O)N/N=C/c2c(C)nn(-c3ccccc3)c2Cl)n[nH]1	2.8	51.7*	-1.3	0.8	0.0	6.3
C[C@@H]1CCCCO[C@H](CN(C)C(=O)Nc2ccc3c(c2)OCO3)[C@H](C)CN([C@H](C)CO)C(=O)c2cc(NS(=O)(=O)c3ccccc3)ccc2O1	x	12.2	x	x	x	x
COc1ccc(NC(=O)N(C)C[C@H]2Oc3ccc(NC(=O)C4CCCCC4)cc3C(=O)N([C@H](C)CO)C[C@H]2C)cc1	x	-1.9	x	x	x	x
CCOC(=O)Cc1csc(NC(=O)c2ccc3ncsc3c2)n1	7.8	51.9*	-0.6	-1.1	0.3	22.4
OCCN1CCN(c2nccn3ccnc23)CC1	-0.9	0.8	-0.6	-2.5	-0.4	0.0
O=C(CCCc1ccccc1)c1ccccc1	6.5	23.1	-0.6	5.6*	2.0	31.4*
Cc1ccc(NC(=O)c2oc3ccccc3c2NC(=O)C2CCCO2)cc1C (stereo not given)	10.0	x	-0.9	3.3	2.8	47.3*
COc1ccc(CNC(=O)c2ccc(Br)cc2)cc1	0.2	x	-0.8	-0.6	-0.4	4.8
COc1ccc(/C=N\Nc2ccccn2)c(OC)c1	10.8*	52.1*	0.6	4.6	1.8	13.9
COc1cc(SC)ccc1C(=O)Nc1nc(C)cc(C)n1	-2.5	7.4	-1.3	-0.3	0.1	2.7
CCOC(=O)Cc1csc(NC(=O)/C=C/c2ccc(OC)cc2)n1	12.2*	-0.7	-1.3	-0.6	0.2	-3.5
COc1ccc(-c2csc(NC(=O)Nc3ccccc3)n2)cc1	-2.0	9.2	-1.4	-3.6	-1.1	4.4
N#CC(Cc1ccc(OC(F)F)cc1)c1nc2ccccc2[nH]1 (stereo not given)	5.8	59.6*	-0.8	1.4	1.6	25.0
NS(=O)(=O)c1ccc2nc(NC(=O)Nc3ccccc3F)sc2c1	10.4*	12.0	-0.4	4.5	1.8	42.9*
COc1cc(C=O)ccc1OCc1ccccc1Br	5.0	x	-0.4	6.2*	1.4	22.5
COC(=O)[C@@H]1[C@@H](CO)[C@@H]2Cn3c(ccc(-c4ccccc4F)c3=O)[C@@H]2N1C(=O)c1ccccn1	x	1.0	x	x	x	x
O=C(CCc1ccccc1)Nc1ccc(Cl)cn1	7.0	42.9*	-0.8	0.1	-0.4	x
CCN(CC)C(=O)Cn1cc(S(=O)(=O)CC(=O)Nc2ccc3c(c2)OCCO3)c2ccccc21	1.5	x	2.0*	-0.1	-0.2	19.5
SMILES	hgDAF-12 ag	esBAF inh	ssDAF-12 act	hcDAF-12 act	DAX1 StAR inh	Wnt act
O=C(N[C@H]1CC[C@@H](CCNC(=O)C2CC2)O[C@@H]1CO)c1ccccn1	x	4.5	x	x	x	x
C[C@@H]1CN([C@@H](C)CO)C(=O)c2cc(NC(=O)Nc3ccc(F)cc3)ccc2O[C@@H]1CN(C)S(=O)(=O)c1ccccc1	x	9.8	x	x	x	x
COc1cc(C(=O)Oc2cc(C)[nH]c(=O)c2[N+](=O)[O-])cc(OC)c1OC	1.4	-5.6	-1.3	-0.7	0.3	-0.1
O=C(c1ccc2ncsc2c1)N1CCN(c2cccc(C(F)(F)F)c2)CC1	6.2	46.0*	-1.3	-1.6	-4.7	0.6
Oc1ccccc1C=NNC(=S)NC1CC2C=CC1C2 (stereo not given)	8.8	70.0*	-1.3	-0.5	1.9	-2.6
O=C(Nc1ccc(F)cc1)C(c1cc2ccccc2o1)N1CCN(c2cccc(C(F)(F)F)n2)CC1 (stereo not given)	-0.6	x	2.3*	0.5	0.7	1.0
CN(C)c1ccc(/C=N/N2CCN(c3ccccn3)CC2)cc1	3.6	x	-0.4	1.2	0.6	43.3*
CCc1ccc(NC(=O)c2sc3nc4n(c(=O)c3c2C)CCC4)cc1	1.8	43.6*	-0.7	1.8	-0.2	10.4
Cc1cccc(C=NNc2cc(C)c3cccc(C)c3n2)n1	12.0*	x	0.6	3.9	1.3	-2.1
Cc1cccc(NC(=O)c2cnn(C)c2)c1C	-2.7	x	-1.5	5.4	-0.2	-0.5
Cc1ccc(S(=O)(=O)N(C)C[C@H]2Oc3ccc(NC(=O)Nc4ccc(C(F)(F)F)cc4)cc3C(=O)N([C@@H](C)CO)C[C@H]2C)cc1	x	-6.6	x	x	x	x
C[C@H]1CN([C@@H](C)CO)C(=O)c2cc(NC(=O)Nc3ccc(C(F)(F)F)cc3)ccc2O[C@@H]1CN(C)C	x	2.3	x	x	x	x
COc1cc(CNc2ccc3[nH]c(=O)[nH]c3c2)ccc1OCc1cccc(C)c1	-2.0	20.0	-1.1	0.4	-0.3	18.9
CCOc1cc(/C=C/c2nc3ccccc3c(=O)[nH]2)ccc1O	5.8	71.0*	-1.1	2.1	0.7	7.9
Cc1ccc(S(=O)(=O)Nc2ccc3c(c2)C(=O)N([C@H](C)CO)C[C@@H](C)[C@H](CN(C)C(=O)Nc2cccc4ccccc24)O3)cc1	x	0.5	x	x	x	x
CN(C)C(=O)C[C@H]1C=C[C@H](NC(=O)NC2CCCCC2)[C@H](CO)O1	x	-1.8	x	x	x	x
CC1=NN(C(=O)COc2ccccc2)C(O)(c2ccccc2)C1 (stereo not given)	1.6	-1.3	-0.7	1.4	0.2	x
Cc1cccc(Nc2nc(-c3ccc(O)c(O)c3)cs2)n1	5.0	93.2*	0.2	3.2	1.2	7.9
CC(C)NC(=O)CCc1nnc(Cc2cccc(C(F)(F)F)c2)o1	8.9	67.1*	-0.1	2.0	0.9	3.4
O=C(C=Cc1cccc(O)c1)c1ccccc1O	12.4*	u	-0.6	3.2	-0.2	-3.4
COc1cccc(C(=O)Nc2ccc(-c3nnc(-c4ccco4)o3)cc2)c1	-3.1	x	-2.0	-2.9	-1.6	x
COc1cc(SC)ccc1C(=O)Nc1cccc(C2OCCCO2)c1	3.1	68.3*	-0.2	1.4	1.4	-4.6
COC(=O)c1ccccc1OCCOc1ccccc1C(=O)OC	1.4	-6.6	-0.9	0.3	-0.3	-0.8
CCN(CC)C(=O)C(C)N(C#N)c1nc(C)cc(C)n1 (stereo not given)	2.4	x	-0.9	6.3*	0.0	-1.6
CC(C)COc1ccc(-c2nnc(-c3ccco3)o2)cc1	10.0	-17.1	0.8	4.5	3.7*	x
Cc1cc2nc(C(C)(C)C)c(Cc3ccsc3)n2c(C)c1Br	1.5	x	0.4	2.7	4.1*	-3.7
CNc1ncc(C(=O)c2ccc(-c3ccccc3)cc2)s1	7.8	x	0.1	0.0	1.5	41.4*
CC(C)Cc1cc(C(=O)Nc2cccnc2)no1	9.5	56.8*	0.7	3.2	4.4*	20.0
O=C(NNc1ccccc1)Nc1ccccc1F	1.9	0.3	-0.4	1.1	0.1	5.3
CO[C@@H]1CN(C)C(=O)c2ccc(NC(=O)c3ccccn3)cc2OC[C@@H](C)N(CC2CC2)C[C@H]1C	x	4.5	x	x	x	x
